Reference: PubChem BioAssay (NCI)
Where “and” joins values, the source holds several entries; their conditions need not be identical. Identical values can stand only once. About 83,000 compounds went through this panel and 20% of them were active in at least one assay; those are over-represented in the sample as a whole.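 Testing used 96-well plates and a 48-hour single-concentration exposure. Example: -40 means 40% of the starting cells died.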 Calls of active or inactive are those of the source. The calls were made as follows: active = growth percent below 10; inactive = the rest.

Key:
Assay in all cases: NCI-60 one-dose screen, 48 h (100 = growth as untreated, 0 = no growth, -100 = all killed)
Conditions in all cases: 10 µM unless noted
HT29 colon = system: HT29 colon
SNB-75 CNS = system: SNB-75 CNS
SNB-19 CNS = system: SNB-19 CNS
U251 CNS = system: U251 CNS
PC-3 prostate = system: PC-3 prostate
SK-MEL-5 melanoma = system: SK-MEL-5 melanoma
UACC-62 melanoma = system: UACC-62 melanoma
LOX IMVI melanoma = system: LOX IMVI melanoma
SK-MEL-28 melanoma = system: SK-MEL-28 melanoma
SK-MEL-2 melanoma = system: SK-MEL-2 melanoma
EKVX NSCLC = system: EKVX NSCLC
SN12C renal = system: SN12C renal
UO-31 renal = system: UO-31 renal
TK-10 renal = system: TK-10 renal
ACHN renal = system: ACHN renal
CAKI-1 renal = system: CAKI-1 renal
A498 renal = system: A498 renal
MOLT-4 leukemia = system: MOLT-4 leukemia
CCRF-CEM leukemia = system: CCRF-CEM leukemia

| Compound | growth (HT29 colon) | growth (SNB-75 CNS) | growth (SNB-19 CNS) | growth (U251 CNS) | growth (PC-3 prostate) | growth (SK-MEL-5 melanoma) | growth (UACC-62 melanoma) | growth (LOX IMVI melanoma) | growth (SK-MEL-28 melanoma) | growth (SK-MEL-2 melanoma) | growth (EKVX NSCLC) | growth (SN12C renal) | growth (UO-31 renal) | growth (TK-10 renal) | growth (ACHN renal) | growth (CAKI-1 renal) | growth (A498 renal) | growth (MOLT-4 leukemia) | growth (CCRF-CEM leukemia) |
| --- | --- | --- | --- | --- | --- | --- | --- | --- | --- | --- | --- | --- | --- | --- | --- | --- | --- | --- | --- |
| Cn1c(=O)c2c(-c3ccccc3F)n(-c3ccc4c(c3)OCO4)cc2n(C)c1=O | 112% (inactive) | 80.9% (inactive) | 99.6% (inactive) | 92.1% (inactive) | 74.7% (inactive) | 67.3% (inactive) | 86.2% (inactive) | 95.9% (inactive) | 100% (inactive) | 133% (inactive) | 87.6% (inactive) | 90.4% (inactive) | 82.4% (inactive) | 115% (inactive) | 100% (inactive) | 89.6% (inactive) | 69.5% (inactive) | 72.9% (inactive) | – |
| CN1CCC(OC2c3ccccc3CCc3ccccc32)CC1 | 90.1% (inactive) | 65.7% (inactive) | 99.2% (inactive) | 92.5% (inactive) | 78.3% (inactive) | – | 98.4% (inactive) | 91.1% (inactive) | 94.2% (inactive) | 113% (inactive) | 84.9% (inactive) | 93.9% (inactive) | 73.4% (inactive) | 89% (inactive) | 97.5% (inactive) | 75.4% (inactive) | 77.9% (inactive) | – | 94.1% (inactive) |
| COC(=O)c1c2c(c(C)[n+]([O-])c1C)C(=O)C=C(NCc1ccc(Cl)cc1)C2=O | 2.63% (active) | -94.8% (active) | -23.5% (active) | -7.46% (active) | 1.07% (active) | -98.8% (active) | -65.5% (active) | -23.2% (active) | 10.6% (inactive) | -30.9% (active) | -50% (active) | -84.9% (active) | -9.07% (active) | 21.7% (inactive) | -19.1% (active) | -3.15% (active) | – | -32.2% (active) | -6.94% (active) |
| COc1cc(C(=O)N(C(C)C)C2CCCCC2)cc(OC)c1OC | 99.2% (inactive) | 87.6% (inactive) | 97.9% (inactive) | 102% (inactive) | 89.8% (inactive) | – | 96.5% (inactive) | 94.6% (inactive) | 105% (inactive) | 98.5% (inactive) | 144% (inactive) | 96.3% (inactive) | 89% (inactive) | 94% (inactive) | 103% (inactive) | 86.6% (inactive) | 102% (inactive) | 97.1% (inactive) | 94.8% (inactive) |
| COC(=O)c1c2c(c(C)[n+]([O-])c1C)C(=O)C=C(NCc1ccc(F)cc1)C2=O | 2.67% (active) | -92% (active) | -66.5% (active) | -23.1% (active) | 2.62% (active) | -96.8% (active) | -81.7% (active) | -47.1% (active) | 6.43% (active) | -31.3% (active) | -57% (active) | -88.8% (active) | -21% (active) | 13.6% (inactive) | -45.2% (active) | -0.887% (active) | – | -35.2% (active) | 4.77% (active) |
| Cc1cc[n+](CCc2ccccc2)cc1 | – | – | – | 97.2% (inactive) | – | 92.7% (inactive) | – | – | – | 107% (inactive) | 80.6% (inactive) | – | – | – | – | – | – | – | – |
| CCOc1cc2c(cc1O)C(=O)C[C@@H]1[C@@H]2CC[C@]2(C)[C@@H](O)CC[C@@H]12 | – | – | – | – | – | – | 13.5% [100 µM] (inactive) and 0.709% [100 µM] (active) | – | – | – | – | – | – | 38.8% [100 µM] (inactive) and -2.4% [100 µM] (active) | – | – | – | – | – |
| C=C1C(=O)OC2/C=C(\CO)C(OC(C)=O)CC(O)/C(C)=C/C(OC(=O)C(C)CC)C12 (stereo unspecified) | – | – | – | – | – | – | -85.5% [100 µM] (active) and -98.8% [100 µM] (active) | – | – | – | – | – | – | -36.1% [100 µM] (active) and -92% [100 µM] (active) | – | – | – | – | – |
| CN(C)CCNc1ccc(NCC[N+](C)(C)Cc2ccc([N+](=O)[O-])cc2)c2c1C(=O)c1c(O)ccc(O)c1C2=O | – | – | – | – | – | – | 24.1% [100 µM] (inactive) and 0.198% [100 µM] (active) | – | – | – | – | – | – | 91.1% [100 µM] (inactive) and -23.2% [100 µM] (active) | – | – | – | – | – |
| CC1OC(OC2C(O[C@H]3CC[C@@]4(C)C(=CC[C@H]5[C@@H]6C[C@@H]7O[C@]8(CC[C@H](C)CN8)[C@@H](C)[C@@H]7[C@@]6(C)CC[C@@H]54)C3)OC(CO)C(O)C2OC2OC(CO)C(O)C(O)C2O)C(O)C(O)C1O (stereo partly specified) | – | – | – | – | – | – | 96.6% [100 µM] (inactive) and -100% [100 µM] (active) | – | – | – | – | – | – | 95.2% [100 µM] (inactive) and -95% [100 µM] (active) | – | – | – | – | – |
| Cc1nc2nc(C(F)(F)F)[nH]c2nc1C | 107% (inactive) | 85.1% (inactive) | – | 102% (inactive) | 104% (inactive) | – | 102% (inactive) | 98.6% (inactive) | 102% (inactive) | – | 89.5% (inactive) | 95.4% (inactive) | – | 104% (inactive) | 110% (inactive) | 98.3% (inactive) | 98.7% (inactive) | 113% (inactive) | 93.3% (inactive) |
